Source: PubChem (Broad Institute)
Most compounds without a hit are left out; they make up all but 2.3% or so of the library.
C diff growth – inhibitors of Clostridium difficile growth; Clostridium difficile clinical isolate growth, OD600, 24 h; stronger effect = lower value; growth activity, negative = inhibition, % at 16 µg/mL (by protocol); hit rate 0.25% among 86,000;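 active = mean growth activity at or below -80% and every replicate also at or below -80%; inconclusive = mean at or below -80% but some replicate above -80%; inactive = mean growth activity above -80%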
Pf Dd2 growth – inhibitors of Plasmodium falciparum Dd2 growth | activity change, % at 10 µM | AID 1159554 | hit rate 2.3% among 94,000 | P. falciparum Dd2 growth, SYBR Green, 72 h; stronger effect = lower value; in the data active = activity change below about -80%; inconclusive = no clear call, values can overlap the other calls
Each line names hits and unclear results; the compound was inactive in the other large screens; ! = not confirmed by another sample.

COc1ccc(CN(C)C[C@H]2OCCCC[C@H](C)Oc3ccc(NC(=O)Nc4ccc(C(F)(F)F)cc4)cc3C(=O)N([C@@H](C)CO)C[C@@H]2C)cc1	none
O=C(C[C@H]1CC[C@H]2[C@@H](COC[C@H](O)CN2C(=O)Nc2ccc(Cl)c(Cl)c2)O1)NC1CCC1	C diff growth -92 (no result: Pf Dd2 growth)
O=C(C[C@@H]1C[C@@H]2c3cc(NC(=O)Nc4ccccc4)ccc3O[C@@H]2[C@H](CO)O1)NCc1ccccc1	none
COc1ccccc1-c1ccc(C2[C@@H]3CN(Cc4cccc(F)c4)C[C@H]2N3)cc1 (stereo partly specified)	C diff growth -90.3!
Cc1ccc(S(=O)(=O)Nc2cccc3c2O[C@@H](CN(C)Cc2ccc(C(=O)Nc4ccccc4N)cc2)[C@@H](C)CN([C@H](C)CO)C3=O)cc1	Pf Dd2 growth -83
COc1ccccc1CN1C[C@@H]2N[C@H](C1)[C@@H]2c1ccc(-c2cccnc2)cc1	Pf Dd2 growth -87.4
C[C@@H]1CN([C@@H](C)CO)C(=O)Cc2cc(NC(=O)CCCCCC(=O)Nc3ccccc3N)ccc2O[C@H]1CN(C)Cc1ccc2c(c1)OCO2	none
C[C@H]1CN([C@@H](C)CO)C(=O)c2cc(NC(=O)CCCCCC(=O)Nc3ccccc3N)ccc2O[C@H]1CN(C)Cc1ccc(Oc2ccccc2)cc1	none
CCCN(C)C[C@@H]1Oc2ncc(C#Cc3cccc(OC)c3)cc2C(=O)N([C@H](C)CO)C[C@@H]1C	none
C[C@@H]1CCCCO[C@@H](CN(C)C(=O)Nc2ccc(F)cc2)[C@H](C)CN([C@H](C)CO)C(=O)c2cc(NS(=O)(=O)c3ccc(F)cc3)ccc2O1	none
C[C@@H]1CN([C@@H](C)CO)C(=O)c2cccc(NC(=O)c3nc4ccccc4s3)c2O[C@@H]1CN(C)C(=O)Nc1cccc2ccccc12	Pf Dd2 growth -88.0 (no result: C diff growth)
C[C@H](CO)N1C[C@H](C)[C@H](CN(C)C(=O)c2ccc3c(c2)OCO3)Oc2cc(/C=C/c3ccccc3)ccc2S1(=O)=O	Pf Dd2 growth -83
C[C@H]1CN([C@@H](C)CO)C(=O)c2cc(NC(=O)Nc3ccc4c(c3)OCO4)ccc2O[C@H]1CN(C)S(=O)(=O)c1cn(C)cn1	none
COc1ccc2c3c([nH]c2c1)[C@@H](CO)N(Cc1cccc(Cl)c1)CC31CCN(C(C)=O)CC1	Pf Dd2 growth -88.4
O=C(C[C@@H]1C[C@@H]2c3cc(NC(=O)NC4CCCCC4)ccc3O[C@@H]2[C@@H](CO)O1)NCc1ccccn1	none
C/C=C/c1ccc2c(c1)[C@H]1[C@H](CCN1S(=O)(=O)c1ccccc1)[C@H](CO)N2	none
O=C(C[C@H]1CC[C@H](NC(=O)CCN2CCCCC2)[C@H](CO)O1)Nc1ccccc1	none
C[C@@H]1CCCCO[C@H](CN(C)C(=O)Nc2ccc(F)cc2)[C@@H](C)CN([C@@H](C)CO)C(=O)c2cc(NC(=O)Cc3ccccc3)ccc2O1	none
N#C[C@@H]1[C@@H](c2ccc(C#Cc3ccc(F)cc3)cc2)[C@H](CO)N1C(=O)C1CCCC1	Pf Dd2 growth -86
COc1ccc(S(=O)(=O)Nc2ccc3c(c2)C(=O)N([C@@H](C)CO)C[C@@H](C)[C@@H](CN(C)S(=O)(=O)c2ccc(OC)cc2)OCCCC[C@H](C)O3)cc1	Pf Dd2 growth -85
CCCC#Cc1ccc2c(c1)O[C@H](CN(C)Cc1ccncc1)[C@@H](C)CN([C@H](C)CO)S2(=O)=O	none
C[C@H]1CN([C@@H](C)CO)C(=O)c2c(c3ccccc3n2C)-c2ccccc2CO[C@@H]1CN(C)S(=O)(=O)c1ccccc1	none (no result: C diff growth)
Cc1noc(C)c1S(=O)(=O)Nc1ccc2c(c1)C(=O)N([C@H](C)CO)C[C@@H](C)[C@@H](CN(C)C(=O)Cc1ccccc1)OCCCC[C@@H](C)O2	none
CC(C)NC(=O)N1[C@H](C#N)[C@@H](c2ccccc2-c2ccc(F)cc2)[C@@H]1CO	none
CN1c2ccc(C#Cc3ccc(F)cc3)cc2[C@H]2[C@H](CCN2S(=O)(=O)c2ccccc2F)[C@@H]1CO	none
C[C@@H]1CN([C@@H](C)CO)C(=O)c2cc(NC(=O)CCCN(C)C)ccc2O[C@@H](C)CCCCO[C@H]1CN(C)Cc1ccc(C(F)(F)F)cc1	Pf Dd2 growth -84.0
COc1ccc2c3c(n(C)c2c1)[C@@H](CO)NCC31CN(C(=O)CC2CC2)C1	none
C[C@H](CO)N1C[C@H](C)[C@@H](CN(C)Cc2ccc(C(F)(F)F)cc2)Oc2ccc(NC(=O)NC3CCCCC3)cc2C1=O	none (no result: C diff growth)
C[C@H]1CCCCO[C@@H](CN(C)Cc2ccc(C(F)(F)F)cc2)[C@@H](C)CN([C@@H](C)CO)C(=O)c2cc(NC(=O)CCC(F)(F)F)ccc2O1	none
C[C@H]1CN([C@@H](C)CO)C(=O)c2cc(NC(=O)NC3CCCCC3)ccc2O[C@@H]1CN(C)C(=O)Nc1ccc2c(c1)OCO2	none
C[C@@H]1CN([C@@H](C)CO)C(=O)c2cc(NS(=O)(=O)c3ccc(F)cc3)ccc2O[C@@H](C)CCCCO[C@@H]1CN(C)C(=O)Nc1ccc(C(F)(F)F)cc1	Pf Dd2 growth -88
C[C@@H]1CN([C@H](C)CO)C(=O)c2cc(NC(=O)c3ccccc3)ccc2O[C@@H](C)CCCCO[C@@H]1CN(C)C(=O)Nc1cccc2ccccc12	Pf Dd2 growth -89
Cc1noc(C)c1NC(=O)Nc1ccc2c(c1)C(=O)N([C@@H](C)CO)C[C@@H](C)[C@H](CN(C)CC1CC1)OCCCC[C@@H](C)O2	none
CN1c2ccc(-c3cccc(C#N)c3)cc2[C@H]2[C@H](CCN2S(=O)(=O)c2ccccc2F)[C@H]1CO	Pf Dd2 growth -95.1
C[C@H](CO)N1C[C@H](C)[C@@H](CN(C)C(=O)Nc2ccc3c(c2)OCO3)Oc2c(NC(=O)c3nc4ccccc4s3)cccc2C1=O	none (no result: C diff growth)
C[C@@H]1CN([C@H](C)CO)C(=O)c2cccc(NC(=O)CCCCCC(=O)Nc3ccccc3N)c2O[C@@H]1CN(C)Cc1ccncc1	none
C[C@H]1CN([C@@H](C)CO)C(=O)Cc2cc(NC(=O)CCCCCC(=O)Nc3ccccc3N)ccc2O[C@H]1CN(C)Cc1ccc(-c2ccccc2)cc1	Pf Dd2 growth -82
Cc1noc(C)c1NC(=O)Nc1ccc2c(c1)CC(=O)N([C@H](C)CO)C[C@H](C)[C@@H](CN(C)Cc1ccc(Cl)c(Cl)c1)O2	none
COc1ccc(S(=O)(=O)N2CC[C@@H]3[C@H](CO)Nc4ccc(-c5ccc(C#N)cc5)cc4[C@@H]32)cc1	none
COc1cccc(C#Cc2ccc([C@@H]3[C@@H](C#N)N(C(=O)C4CCC4)[C@H]3CO)cc2)c1	none
C[C@H]1CN([C@@H](C)CO)C(=O)CCCn2nncc2CO[C@H]1CN(C)Cc1ccccc1C(F)(F)F	none (no result: C diff growth)
COc1ccc2c3c(n(C)c2c1)[C@H](CO)NCC31CCN(S(=O)(=O)c2cccc(C)c2)CC1	none
C[C@H](CO)N1C[C@H](C)[C@@H](CN(C)C(=O)c2cccc(F)c2)Oc2ncc(/C=C/c3ccccc3)cc2C1=O	Pf Dd2 growth inconclusive
COc1ccc(CN(C)C[C@@H]2OCCCC[C@H](C)Oc3ccc(NC(=O)Nc4cccc5ccccc45)cc3C(=O)N([C@@H](C)CO)C[C@H]2C)cc1	none
O=C(c1cccc(F)c1)N1CCCCN2[C@@H](CO)[C@H](c3ccc(-c4cccnc4)cc3)[C@@H]2C1	none
C[C@H]1CN([C@@H](C)CO)C(=O)c2c(c3ccccc3n2C)-c2ccccc2CO[C@@H]1CN(C)Cc1ccc(Oc2ccccc2)cc1	Pf Dd2 growth -87
C[C@H]1CN([C@@H](C)CO)C(=O)c2c(c3ccccc3n2C)-c2ccccc2CO[C@H]1CN(C)C(=O)Nc1ccc(-c2ccccc2)cc1	Pf Dd2 growth -88.7
C[C@@H]1CN([C@H](C)CO)C(=O)Cc2cc(NC(=O)C3CC3)ccc2O[C@@H]1CN(C)C(=O)Nc1ccc(F)cc1	none
